TWEAK Fn14 block = inhibitors of TWEAK-Fn14 signaling, primary screen, luciferase reporter cells, uHTS; TWEAK-stimulated Fn14 reporter cells, luciferase luminescence, 8 h; inhibition, % at 10 µM; 2% of 360,000 active; AID 1159606, 2016; in the data active means inhibition above about 50%
TROY signal inh = inhibitors of TROY-driven NF-kB signaling, primary screen, Q293 LMP1-TROYcd cells, NF-kB luciferase, uHTS; Q293 LMP1-TROYcd NF-kB luciferase reporter, 4 h; inhibition, % at 10 µM; 0.98% of 360,000 active;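 active means compounds whose plate-normalised and pattern-corrected inhibition of the luciferase reporter signal at the single screening dose is 50% or more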
HSP90 inh = HSP90 inhibitors, primary screen, cell lysate, luminescence; Heat shock protein HSP 90 (rabbit reticulocyte lysate; luciferase refolding); Rabbit reticulocyte lysate, luciferase refolding luminescence, 3 h; inhibition, % at 5.6 µM; 0.91% of 290,000 active;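 active means inhibition above the screen-wide mean plus 3 SD, computed separately per campaign, cut at about 16% in these data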;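 further: inhibitors lower the luminescence because luciferase stays unfolded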
LGR2 antag = inhibitors of bursicon-induced LGR2 CRE-luciferase signal, primary screen, cell-based, HEK293, CRE-luciferase reporter, bursicon stimulation; Drosophila bursicon receptor LGR2 (rickets); bursicon-stimulated, 4 h; inhibition, % at 9.99 µM; 0.35% of 380,000 active; AID 720647, 2013;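 active means drop in luminescence signal, shown as inhibition above about 50% in the replicate tests, limit read from the data, passing the limit was not always enough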;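 further: agonist challenge used bursicon conditioned medium at about half maximal strength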
Of the large screens only hits and unclear results are named; the others gave an inactive call; ! = repeats disagree. In the library only some 2.2% were active in any assay of this set; here they are far more common.

O=C(Nc1cc(Sc2nc3ccccc3s2)cc([N+](=O)[O-])c1)c1ccccc1	TWEAK Fn14 block 63.4
CC(=O)N(c1ccccc1)C1CCCC1	none
Cc1cc(C(=O)OCC(=O)NC2CCCC(C)C2C)c(C)o1 (stereo unspecified)	none (no result: HSP90 inh)
Cc1c(/N=C(\[O-])Nc2ccc(Br)cc2)sn[n+]1C	TWEAK Fn14 block 68.5, LGR2 antag 81.8
COc1ccc2[nH]c3c(c2c1)CCn1c-3nc2ccccc2c1=O	TWEAK Fn14 block 51 (no result: LGR2 antag)
COc1ccc(C(=O)NC(=C(Cl)Cl)S(=O)(=O)c2ccc(C)cc2)cc1	none
CCCN1C[C@@H](C)[C@@H](OC)CN(C)C(=O)c2cc(NC(=O)c3cccc(F)c3)ccc2OC[C@H]1C	none (no result: TWEAK Fn14 block, TROY signal inh, HSP90 inh)
C[C@@H]1CN([C@H](C)CO)C(=O)c2cc(Br)cnc2O[C@@H]1CN(C)CC1CCCC1	none (no result: TWEAK Fn14 block, TROY signal inh, HSP90 inh)
O=C(CC1CC1)N1CC(=O)N2[C@H](CO)[C@H](c3ccc(C#Cc4ccccc4)cc3)[C@@H]2C1	none (no result: TWEAK Fn14 block, TROY signal inh, HSP90 inh)
COc1cc(OC)nc(Nc2nc(C(N)Cc3ccc(C(F)(F)F)cc3)cs2)n1 (stereo unspecified)	LGR2 antag 31 (no result: HSP90 inh)
COc1cccc2cc(C(=O)NCc3ccco3)c(=Nc3ccc(C(=O)O)cc3)oc12	TWEAK Fn14 block 71
COc1ccc(S(=O)(=O)Nc2ccc3c(c2)C(=O)N([C@@H](C)CO)C[C@H](C)[C@H](CN(C)Cc2ccc(C(=O)Nc4ccccc4N)cc2)O3)cc1	none (no result: TWEAK Fn14 block, TROY signal inh, HSP90 inh)
CO[C@@H]1CN(C)C(=O)c2ccc(NC(=O)Nc3ccccc3Cl)cc2OC[C@@H](C)N(C)C[C@H]1C	none (no result: TWEAK Fn14 block, TROY signal inh, HSP90 inh)
C[C@H](CO)N1C[C@H](C)[C@H](CN(C)C(=O)Nc2ccc3c(c2)OCO3)OCCCC[C@H](C)Oc2ccc(NC(=O)C3CCCCC3)cc2C1=O	LGR2 antag 57 (no result: TWEAK Fn14 block, TROY signal inh, HSP90 inh)
O=S(=O)(O)c1ccc(O)c2cc(Nc3ccccc3)ccc12	TWEAK Fn14 block 79 (no result: HSP90 inh, LGR2 antag)
Fc1cccc(Cl)c1Cn1nnc(-c2ccc3c(c2)OCO3)n1	TWEAK Fn14 block 54 (no result: LGR2 antag)
FC(F)(F)c1cnc(NNC(=S)Nc2ccccc2Cl)c(Cl)c1	TWEAK Fn14 block 51, TROY signal inh 59
COc1cc(OC)cc(C(=O)Nn2c(C)nc3ccccc3c2=O)c1	none (no result: LGR2 antag)
O=C(Nc1cccc(Cl)c1)N1C[C@H]2[C@@H](c3ccccc31)[C@@H](CO)N2C(=O)C1CC1	none (no result: TWEAK Fn14 block, TROY signal inh, HSP90 inh)
CC(C)n1cnc2c(Nc3cccc(F)c3)nc(NCCO)nc21	none (no result: HSP90 inh)
COc1cc(NC(=O)C2=C(N3CCOCC3)/C(=C\c3ccc(Cl)cc3Cl)CC2)cc(OC)c1OC	TWEAK Fn14 block 52
CCC1=C(CC2NCCc3ccccc32)CC2c3cc(OC)c(OC)cc3CCN2C1 (stereo unspecified)	LGR2 antag 70 (no result: HSP90 inh)
CCOc1ccc(Br)cc1C1C(C(=O)OC)=C(N)Oc2cc(N(C)C)ccc21 (stereo unspecified)	TWEAK Fn14 block 53 (no result: LGR2 antag)
Cc1nc(=S)c2c([nH]1)-c1ccccc1CC21CCCCC1	TWEAK Fn14 block 75.4
CCCNC(=O)c1ccc(CN2CCc3ccccc3C2)cc1	none (no result: LGR2 antag)
CCCC(C)C(=O)Nc1ccc2c(c1)OCCO2 (stereo unspecified)	TWEAK Fn14 block 53 (no result: LGR2 antag)
CC(C)NC(=O)Nc1ccc2c(c1)C(=O)N([C@H](C)CO)C[C@@H](C)[C@H](CN(C)C)O2	none (no result: TWEAK Fn14 block, TROY signal inh, HSP90 inh)
Cc1[nH]n(-c2nc(-c3ccc(Cl)cc3)cs2)c(=O)c1N=Nc1ccc(O)cc1	TWEAK Fn14 block 87.7
CCCCCCCCCCCCCCCC[n+]1ccc(C(N)=O)cc1	none
Cc1ccc(NC(=O)COc2ccccc2[N+](=O)[O-])nc1	TWEAK Fn14 block 58, LGR2 antag 54
C/C(=C\c1ccc(N)cc1)c1nc2ccccc2[nH]1	none
C[C@@H]1CCCCO[C@@H](CN(C)C(=O)Cc2ccccc2)[C@H](C)CN([C@@H](C)CO)C(=O)c2cc(NC(=O)c3ccncc3)ccc2O1	none (no result: TWEAK Fn14 block, TROY signal inh, HSP90 inh)
O=C(Nc1cccc(Cl)c1)c1ccc(S(=O)(=O)NCC2CCCO2)cc1 (stereo unspecified)	TWEAK Fn14 block 63
CO[C@@H]1CN(C)C(=O)c2cc(NS(=O)(=O)CC(F)(F)F)ccc2OC[C@@H](C)N(Cc2nccs2)C[C@@H]1C	none (no result: TWEAK Fn14 block, TROY signal inh, HSP90 inh)
CCc1ccc(-c2nc(CS(=O)CC(=O)NCc3ccco3)c(C)o2)cc1 (stereo unspecified)	TWEAK Fn14 block 76
Nc1ncnc(NCc2ccc(F)cc2)c1[N+](=O)[O-]	TWEAK Fn14 block 60
COc1cc(/C=C2/SC(=O)NC2=O)ccc1Oc1ccc([N+](=O)[O-])cc1[N+](=O)[O-]	TWEAK Fn14 block 56, TROY signal inh 54
CO[C@@H]1CN(C)C(=O)c2ccc(NS(C)(=O)=O)cc2OC[C@@H](C)N(S(=O)(=O)CC(F)(F)F)C[C@H]1C	none (no result: TWEAK Fn14 block, TROY signal inh, HSP90 inh)
COc1ccc(NC(=O)N(C)C[C@@H]2Oc3c(NS(=O)(=O)c4ccc(OC)cc4)cccc3C(=O)N([C@@H](C)CO)C[C@@H]2C)cc1	none (no result: TWEAK Fn14 block, TROY signal inh, HSP90 inh)
O=C(C[C@H]1CC[C@H](NC(=O)C2CC2)[C@H](CO)O1)NCc1ccccc1Cl	none (no result: TWEAK Fn14 block, TROY signal inh, HSP90 inh)
COC(=O)c1cccc(NC(=O)Nc2ccc(Cl)c(Cl)c2)c1	TWEAK Fn14 block 60
O=C(COC(=O)C1CC(=O)N(c2ccc3c(c2)OCCO3)C1)Nc1ccc2c(c1)CCC2 (stereo unspecified)	TWEAK Fn14 block 64.9
C[C@@H]1CN([C@@H](C)CO)C(=O)c2cc(NC(=O)CCC(F)(F)F)ccc2O[C@@H](C)CCCCO[C@H]1CN(C)C(=O)Cc1ccccc1	none (no result: TWEAK Fn14 block, TROY signal inh, HSP90 inh)
O=C(O)CN1C(=O)/C(=C\c2ccccc2OCc2ccc(Cl)cc2Cl)SC1=S	TWEAK Fn14 block 97, TROY signal inh 80
O=C(Nc1ccc(N2CCN(C(=O)c3ccccc3F)CC2)cc1)c1cncc(Br)c1	TWEAK Fn14 block 63.8, TROY signal inh 64.1
O=C(/C=C/c1cccs1)Nc1nc(-c2ccccc2)cs1	none (no result: LGR2 antag)
O=C(CCN1C(=O)/C(=C/c2ccccc2F)SC1=S)NCCCN1CCOCC1	TWEAK Fn14 block 50
Cc1cccc(NC(=O)Nc2ccccc2)n1	none
O=C(C[C@@H]1C=C[C@@H](NC(=O)C2CC2)[C@H](CO)O1)NC1CCC1	none (no result: TWEAK Fn14 block, TROY signal inh, HSP90 inh)
C=CCN(CC=C)c1ncnc2[nH]ncc12	TWEAK Fn14 block 67 (no result: HSP90 inh)
CCc1ccccc1NC(=O)CCS(=O)(=O)c1ccc(Br)cc1	TWEAK Fn14 block 70
O=C(C[n+]1cccc(CO)c1)Nc1nc2ccccc2s1	TROY signal inh 66.6
Cc1ccc(C(=O)NC(C#N)=C(Cl)Cl)cc1	LGR2 antag 106 (no result: TWEAK Fn14 block, TROY signal inh)
C[C@H](CO)N1C[C@H](C)[C@H](CN(C)C(=O)Nc2ccc(F)cc2)OCCCC[C@H](C)Oc2ccc(NC(=O)C3CCCCC3)cc2C1=O	LGR2 antag 83 (no result: TWEAK Fn14 block, TROY signal inh, HSP90 inh)
C[C@H](CO)N1C[C@H](C)[C@H](CN(C)C(=O)C2CCC2)Oc2cc(-c3ccccc3)ccc2S1(=O)=O	none (no result: TWEAK Fn14 block, TROY signal inh, HSP90 inh)
O=C(C[C@@H]1C=C[C@H](NC(=O)C2CC2)[C@@H](CO)O1)Nc1nccs1	none (no result: TWEAK Fn14 block, TROY signal inh, HSP90 inh)
O=C(C[C@@H]1C[C@@H]2c3cc(NC(=O)NC4CCCC4)ccc3O[C@@H]2[C@@H](CO)O1)NCc1ccc(-c2ccccc2)cc1	none (no result: TWEAK Fn14 block, TROY signal inh, HSP90 inh)
Cc1occc1C(=O)N/N=C/C=C/c1ccc(N(C)C)cc1	none
c1ccc(CSc2nnc(-c3cccnc3)o2)cc1	none (no result: TROY signal inh, LGR2 antag)
O=C(Nc1cc(Sc2nc3ccccc3s2)cc([N+](=O)[O-])c1)c1ccccc1F	none (no result: LGR2 antag)
CCC(=O)Nc1cc(SCCO)cc([N+](=O)[O-])c1	none (no result: LGR2 antag)
FC(F)(F)c1ccccc1-n1c(-c2cnccn2)n[nH]c1=S	TWEAK Fn14 block 84, TROY signal inh 65 (no result: LGR2 antag)

Compound activity from PubChem BioAssay.
